Experimental data published in PubChem BioAssay (NCI).
Compounds without any hit were thinned out: in the full panel of roughly 79,000, 15% have a hit. Unmarked numbers belong to inactive results. Activity calls are given as the source filed them. Rule as the data show it: active = growth inhibition above about 70%; inactive = the rest.

Assays:
[1] = NCI Yeast Anticancer Drug Screen. Data for the rad50 strain (AID 155);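 also: 0% = growth of vehicle-only cultures of the same strain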; settings: S. cerevisiae rad50 strain growth inhibition; at 50.0 µM; stronger effect = higher value
Outline: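 Readout: growth inhibition relative to vehicle-treated cultures. Compound exposure was carried out in a genetically defined yeast strain deficient in DNA damage repair.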

[2] = NCI Yeast Anticancer Drug Screen. Data for the mec2-1 strain (AID 157); settings: S. cerevisiae mec2-1 strain, at 50.0 µM, stronger effect = higher value
Outline: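 Each compound was tested on mec2-1 yeast, a strain altered in DNA damage repair or cell cycle control. Growth inhibition is reported relative to vehicle.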

[3] = NCI Yeast Anticancer Drug Screen. Data for the sgs1 mgt1 strain (AID 161);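 also: 0% = growth of cultures given vehicle only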; settings: S. cerevisiae sgs1 mgt1 strain, at 50.0 µM, stronger effect = higher value
Outline: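 Read-out: growth inhibition vs vehicle controls. Cells: mutant yeast strain deficient in DNA damage repair.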

[4] = NCI Yeast Anticancer Drug Screen. Data for the cln2 rad14 strain (AID 165);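 also: 0% = growth equal to vehicle treated cultures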; settings: S. cerevisiae cln2 rad14 strain, at 50.0 µM, stronger effect = higher value
Outline: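 Test compounds were added to cln2 rad14 yeast cultures; inhibition of growth was then determined by comparison with vehicle treatment.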

[5] = NCI Yeast Anticancer Drug Screen. Data for the bub3 strain (AID 167); settings: S. cerevisiae bub3 mutant strain, at 50.0 µM, stronger effect = higher value
Outline: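 Readout: yeast growth inhibition, expressed relative to vehicle-only wells. The test organism is a mutant strain from a panel with lesions in DNA repair or checkpoint genes.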

[6] = NCI Yeast Anticancer Drug Screen. Data for the mlh1 rad18 strain (AID 175); settings: S. cerevisiae mlh1 rad18 strain growth inhibition; at 50.0 µM; stronger effect = higher value
Outline: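 Inhibition values reflect reduced growth of mutant yeast versus vehicle-treated controls following compound exposure; the mutations affect DNA damage repair.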

Compound | growth inhibition [1] | growth inhibition [2] | growth inhibition [3] | growth inhibition [4] [%] | growth inhibition [5] | growth inhibition [6]
CCOC(=O)C(=O)N=Nc1nc2c(O)c3ccccc3c(O)c2s1 | 78.2% (active) | 87.8% (active) | 83% (active) | 45.8 | 89.2% (active) | 58.5%
Cc1cccc(C(N)=O)c1 | 22.6% | 6.7% | 3.3% | -4.75 | 8.95% | 32.9%
C[CH2][Sn]([CH2]C)([n]1c2ccccc2c2c(C)c3cnccc3c(C)c21)[n]1c2ccccc2c2c(C)c3cnccc3c(C)c21 | 72.2% (active) | 14.7% | 25.5% | 44.5 | 25.6% | 71.3% (active)
CCCCCCC1(C)OCC(c2ccccc2)O1 (stereo unspecified) | -0.1% | -33.5% | 5.95% | -11.7 | 2.2% | 9.65%
NC(CCC(=O)NC(CSCNC(=O)Nc1ccc(Cl)cc1)C(=O)NCC(=O)O)C(=O)O (stereo unspecified) | -5.15% | 4.4% | -1.65% | -13.7 | -3.85% | 15.9%
CC1=CCCCC1O (stereo unspecified) | -7.15% | 10.6% | -6.7% | 4.55 | 14.1% | -0.6%
NC(=O)N/N=C1/C=C2CCCCC2CC1 (stereo unspecified) | 6.8% | 0.35% | -1% | 10.8 | -16.4% | 10.2%
COc1ccc(/C=N/O)cc1OC | -1.8% | 14.8% | -2.15% | 11.8 | 10.9% | 5.95%
N#Cc1c2c([nH]c(=O)c1C#N)CCCC2 | 15.5% | 10.5% | 3.2% | 9.15 | -8.75% | -23.1%
Cc1cc(C)nc(C)c1.[Cl-].[Cl-].[Cl-].[Cl-].[Pt+2] | 8.9% | 9.25% | -7.5% | 7.4 | 2.6% | 7.1%
CCCc1cc(=O)n(CCCc2ccccc2)c(=O)[nH]1 | -3.85% | 1.25% | 13.4% | -7.75 | 15.2% | 18.4%
Cc1cccc(C(=O)O)n1.[Cu+2] | -20.6% | 7.6% | -19.4% | -69.9 | -27.6% | -11.6%
CCC(O)CNCc1c2ccccc2cc2ccccc12 (stereo unspecified) | 20.1% | 14.7% | 22.1% | 12.6 | 1.95% | 10.8%
O=C(O)C(c1ccccc1)S(=O)(=O)c1ccccc1 (stereo unspecified) | 3.55% | -7% | 8.85% | -16.7 | -11.5% | 5.95%
CCCCCCCC[N+]1([O-])CC[N+](C)([O-])CC1 (stereo unspecified) | 3.9% | 4.1% | -2.25% | -21.5 | -8.3% | 2.55%
O=C(NC1(C(=O)O)CC1c1ccccc1)c1ccccc1 (stereo unspecified) | -1.2% | 21% | 0.05% | -10.2 | 9.05% | 42.8%
Cc1cccc(NC(=O)Nc2ccccc2)n1 | 4.65% | 0.9% | 9.55% | -71.5 | -18.9% | -10.1%
CCOC(=O)/C(=C/c1cn(C(C)=O)c2ccccc12)P(C)(=O)OCC (stereo unspecified) | 33.2% | 52.5% | 55.5% | 40 | 53.5% | 22.2%

Compound | growth inhibition [1] | growth inhibition [2] | growth inhibition [3] | growth inhibition [4] [%] | growth inhibition [5] | growth inhibition [6]
CC1CC(=O)Oc2cc(O)c(O)cc21 (stereo unspecified) | 11.8% | 7.9% | 7.3% | 4.4 | 14.9% | 16.9%
Cc1cc(N)ccc1[N+](=O)[O-] | 2.2% | 31% | 9% | -29.1 | 11.7% | 1.75%
COc1cccc(NCC(=O)Nn2c(-c3ccccc3)nc3ccccc3c2=O)c1 | -37.5% | -40.8% | -27.2% | -3.05 | 5% | -23%
COC(=O)C1(C(=O)OC)OC(c2ccc(OC)cc2)[C@H]2C(=O)N(C)C(=O)[C@H]21 (stereo partly specified) | 2.75% | -6% | 3.1% | -8.7 | 10.2% | 15.3%
O=C(O)CC(Sc1ccccc1)c1ccccc1 (stereo unspecified) | 12.9% | -9.2% | -2.8% | 32 | 45.7% | 7.7%
CC1OC(c2ccc(Cl)cc2Cl)OC1C (stereo unspecified) | 6.45% | -0.9% | 2.65% | 0.7 | 0.95% | 1.5%
O=C1OC(=O)C2=C1CCCC2 | 8.05% | -18.9% | 18.8% | -1.15 | -18% | 6.7%
O=NN(Cc1ccccc1)c1ccc(OCc2ccccc2)c(NC(=O)CCC2OCCO2)c1 | 6.95% | 4.25% | 30.4% | 7.05 | 39.9% | 9.5%
CCC(C)c1cc(CN(C)C)cc(C(C)CC)c1O (stereo unspecified) | 13.1% | 1.1% | 16.4% | 13.8 | 3.2% | 9.05%
ON(CCc1ccncc1)Cc1ccccc1 | 1.6% | -31.1% | -20.1% | 2.95 | -56.3% | 15.5%
CCOC(=O)N/C=C/C(C)=O | -31.1% | -14.2% | -1.5% | -29.4 | -6.35% | -14.5%
Oc1ccc(C(O)CNCCCCCCNCC(O)c2ccc(O)c(O)c2)cc1O (stereo unspecified) | -17.2% | 6.65% | -2% | 6.5 | -1.45% | -4.65%
CCOC(=O)NN(C(=O)OCC)C(=C(C1=CCCCC1)N1CCOCC1)N(NC(=O)OCC)C(=O)OCC | -14.4% | 4.25% | 3.3% | 1.9 | -4.8% | -6.5%
COc1cc2cc3c(c(O)c2c(O)c1/C=C/C(C)C)C(=O)CC(C)(OC(C)=O)C3 (stereo unspecified) | 36.3% | 8.95% | 36.5% | 30.4 | 18.8% | 74.2% (active)
CCC1(C)C(=O)c2ccccc2N(C)C1=O (stereo unspecified) | -5.55% | -10.1% | -9.5% | -37.9 | 5% | -6.25%
O=C(Cc1ccc(Cl)cc1)c1ccccc1Cl | 2.8% | 2.75% | -1% | 1.7 | -5.65% | 4.4%
COC(=O)Nc1cccc(OC(=O)Nc2cccc(Cl)c2)c1 | 10.3% | 25.2% | 26.6% | -2.85 | 31.4% | 1.4%
O=c1c2cc([N+](=O)[O-])ccc2[nH]n1Cc1ccccc1Cl | -0.1% | 12.3% | -3.8% | 14.9 | 6.6% | -4.45%
